The campaign covered roughly 310,000 compounds. About 2,200 (0.71%) showed an effect of 50% or more. The effect is printed as a negative number. This is one part of a sample in which strong results are shown more often than they occur.

These results are taken from paper PMC4336329 (PLoS ONE, 2015).

Chain of human ether-à-go-go-related gene (hERG) potassium channel (Q12809 whole entry, looked up): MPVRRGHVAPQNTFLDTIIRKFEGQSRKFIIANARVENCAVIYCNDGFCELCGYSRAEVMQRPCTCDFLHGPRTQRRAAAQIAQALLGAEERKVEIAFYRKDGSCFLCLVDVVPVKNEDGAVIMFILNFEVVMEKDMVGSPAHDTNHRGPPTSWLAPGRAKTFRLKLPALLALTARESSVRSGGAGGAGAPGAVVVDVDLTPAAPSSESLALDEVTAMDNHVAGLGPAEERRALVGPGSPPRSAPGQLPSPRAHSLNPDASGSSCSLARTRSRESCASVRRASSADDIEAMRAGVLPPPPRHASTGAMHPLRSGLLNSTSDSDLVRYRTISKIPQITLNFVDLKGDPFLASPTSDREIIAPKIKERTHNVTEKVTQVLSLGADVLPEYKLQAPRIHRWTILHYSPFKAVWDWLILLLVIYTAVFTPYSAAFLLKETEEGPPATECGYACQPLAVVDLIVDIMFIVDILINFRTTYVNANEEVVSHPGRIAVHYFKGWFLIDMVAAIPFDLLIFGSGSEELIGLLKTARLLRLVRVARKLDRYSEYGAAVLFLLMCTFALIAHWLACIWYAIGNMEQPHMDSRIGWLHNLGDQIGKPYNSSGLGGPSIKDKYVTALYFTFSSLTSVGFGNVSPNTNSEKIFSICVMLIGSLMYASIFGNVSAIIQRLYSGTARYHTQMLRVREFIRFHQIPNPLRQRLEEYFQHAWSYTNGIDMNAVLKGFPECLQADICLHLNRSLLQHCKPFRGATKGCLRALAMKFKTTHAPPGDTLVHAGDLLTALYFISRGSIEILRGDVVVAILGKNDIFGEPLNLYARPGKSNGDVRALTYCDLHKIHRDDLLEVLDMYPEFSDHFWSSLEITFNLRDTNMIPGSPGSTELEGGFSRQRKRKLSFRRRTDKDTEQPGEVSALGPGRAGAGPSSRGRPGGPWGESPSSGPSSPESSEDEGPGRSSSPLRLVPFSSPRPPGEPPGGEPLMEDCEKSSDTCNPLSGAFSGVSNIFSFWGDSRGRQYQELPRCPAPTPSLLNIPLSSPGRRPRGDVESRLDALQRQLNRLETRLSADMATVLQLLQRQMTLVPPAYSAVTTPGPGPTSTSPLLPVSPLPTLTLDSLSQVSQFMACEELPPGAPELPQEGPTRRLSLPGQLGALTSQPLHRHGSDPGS

This assay has as its target human ether-à-go-go-related gene (hERG) potassium channel (human, UniProt Q12809). Description: primary screen, population patch clamp on CHO cells stably expressing hERG; higher = less effect of the substance.
As for `O=C1C=C(NCC2CCCO2)C2(CCCCC2)O1` (stereo not shown), the “hERG current change (%, negative = inhibition) at 1uM” value is 15.6%. To `CC(C)N(CC#CC(O)(c1ccccc1)c1ccccc1)C(C)C` belongs -38.1%; to `CC(C)Cn1c(CN(C)Cc2ccccc2)nc2c1c(=O)n(C)c(=O)n2C`, -6.95%; to `COc1ccc(C(=O)N2CCN=C2SCc2cccnc2)cc1OC`, 9.25%. As for `O=C(NCC1COc2ccccc2O1)c1ccc(NC(=O)c2ccco2)cc1` (stereo not shown), the “hERG current change (%, negative = inhibition) at 1uM” value came to -1.42%. To `COc1ccc2c(c1)c1c3n2CCN(C)C3=NCC1.Cl` belongs -54.9%. To `COc1cccc(OCc2cc(C(=O)NCc3cnc4ccccn34)no2)c1` belongs 3.98%. To `COc1ccc(C(=O)N2CCN(C(C)=O)CC2)cc1S(=O)(=O)N1CCOCC1` belongs 14.4%; to `CC(=O)Nc1cccc(N2CCCC2=O)c1`, 4.99%.

In the case of `COc1cccc(C(=O)C2CCCN(Cc3ccc(OC)c(Cn4cncn4)c3)C2)c1` (stereo not shown), the “hERG current change (%, negative = inhibition) at 1uM” value was -20.2%. Turning to `C[C@H](NC(=O)c1nc[nH]c1C(=O)N[C@@H](Cc1ccccc1)C(=O)OCc1ccccc1)C(=O)OC(C)(C)C`, the “hERG current change (%, negative = inhibition) at 1uM” value was determined as 10.7%.

For `O=C(CN1CCN(C/C=C/c2ccccc2)CC1)Nc1ccc(F)cc1F`, the “hERG current change (%, negative = inhibition) at 1uM” value is -87.4%. Turning to `Nc1nonc1-n1nnc(C(=O)N/N=C/c2ccccc2Cl)c1-c1ccccc1`, the “hERG current change (%, negative = inhibition) at 1uM” value turned out to be 18.9%. Under `CC1(C)CC(=O)C(C2c3ccccc3S(=O)(=O)c3ccccc32)C(=O)C1` stands 16.3%; under `CC1CCC(NC(=O)Cn2c3c(c(-c4ccccc4Cl)cc2=O)CCC3)CC1` (stereo not shown), 9.99%; under `COc1ccc(C2CC(=O)C(C=NCCN3CCN(C(C)=O)CC3)=C(O)C2)cc1` (stereo not shown), 0.835%.

On to `O=C(CSc1nnc(-c2ccc(O)cc2)o1)Nc1cccc(O)c1`, for which the “hERG current change (%, negative = inhibition) at 1uM” value turned out to be 17.7%.

Regarding `CN(CCNC(=O)c1ccc(CS(=O)(=O)c2ccc(Br)cc2)o1)CCc1ccccc1`, the “hERG current change (%, negative = inhibition) at 1uM” value came to -42%. Under `C/C(Cn1nc([N+](=O)[O-])cc1C)=N\NC(=O)COc1ccccc1[N+](=O)[O-]` stands 7.38%; under `O=C(NNC(=S)Nc1ccc(F)cc1)c1ccccc1OC(F)F`, 6.53%.

As for `CC(C)n1cnc2c(N(C)c3ccccc3)nc(N(CCN(C)C)Cc3ccccc3)nc21`, the “hERG current change (%, negative = inhibition) at 1uM” value is -58.5%.

As to `O=C1c2ccccc2C(=O)N1OCc1ccc(Cl)cc1`, the “hERG current change (%, negative = inhibition) at 1uM” value is given as 8.72%. To `CSc1nc2nc3c(c(=O)n2[nH]1)CCC3` belongs 1.88%; to `COc1ccc(O)c(CN2CCC(n3nccc3NC(=O)C3CCCC3)CC2)c1`, -28.4%; to `COc1cc(CN2CCN(Cc3ccc4cc(F)ccc4n3)CC2CCO)cc(OC)c1` (stereo not shown), -21.6%.

For `COc1ccc(C(OCC(O)CNCCc2ccc(S(N)(=O)=O)cc2)c2ccc(OC)cc2)cc1` (stereo not shown), the “hERG current change (%, negative = inhibition) at 1uM” value is -1.33%.

`Cc1ccc(C(OCC(O)CNCc2ccc(F)cc2)c2ccccc2)cc1.O=C(O)C(=O)O` (stereo not shown): the “hERG current change (%, negative = inhibition) at 1uM” value is -75.4%. Under `Cc1ccc(-n2c(SCC(N)=O)nnc2-c2ccccn2)cc1C` stands 13%; under `Cl.c1ccc(CCCN2CCN(CCOC(c3ccccc3)c3ccccc3)CC2)cc1`, -41.9%. On to `Brc1ccc(NC(c2ccccc2)c2ccncc2)cc1.Cl` (stereo not shown), for which the “hERG current change (%, negative = inhibition) at 1uM” value is 17.3%. With `O=C(Nc1ccnn1C1CCN(C/C=C/c2ccccc2)CC1)C1CCCC1`, the “hERG current change (%, negative = inhibition) at 1uM” value was -78.4%.

Take `COc1ccc(C2NCCc3[nH]cnc32)cc1` (stereo not shown): the “hERG current change (%, negative = inhibition) at 1uM” value is 0.887%.

In the case of `COc1ccc(/C=N\NC(=O)c2ccccc2)cc1COc1ccc(F)cc1`, the “hERG current change (%, negative = inhibition) at 1uM” value came to 4.81%.

Regarding `COCCCNC(=O)c1ccc2c(c1)OCO2`, the “hERG current change (%, negative = inhibition) at 1uM” value is reported as -2.46%. Under `Cc1cc(NCc2ccco2)nc(N2CCC(C(=O)NC3CCCCC3)CC2)n1` stands -63.6%. To `Cn1c(SCC(=O)NC2CCS(=O)(=O)C2)nnc1-c1ccco1` (stereo not shown) belongs 10.3%; to `CCOC(=O)C1(CCOc2ccccc2)CCN(Cc2cccc(OCCO)c2)CC1`, -84.4%; to `Cc1c(C2N3CC4(C)CN2CC(C)(C3)C4=O)c2ccccc2n1C` (stereo not shown), -15.5%.

As to `CCOC(=O)C1(CCOc2ccccc2)CCN(Cc2ccc(C)o2)CC1`, the “hERG current change (%, negative = inhibition) at 1uM” value is reported as -32.8%. To `Cc1ccc(Nc2nc(N)nc(CN3CCCCCC3)n2)cc1` belongs -45.2%; to `CC(=O)N1CCc2cc(Br)cc(S(=O)(=O)N3CCc4ccccc43)c21`, -1.76%; to `COc1cccc(S(=O)(=O)NCC(=O)N2CCCCCC2)c1`, 25%. To `NC(=O)c1nsc(C(=O)N(c2ccccc2F)C(C(=O)NCc2ccccc2)c2ccc(O)cc2)c1N` (stereo not shown) belongs 8.51%. To `COC(=O)c1cc(S(=O)(=O)NCC2CCN(Cc3ccc(F)cc3)CC2)c[nH]1` belongs 7.24%.

Turning to `CCN(CC)CCn1c(=N)n(CC(O)COc2cccc(C)c2)c2ccccc21.Cl` (stereo not shown), the “hERG current change (%, negative = inhibition) at 1uM” value is -22.1%.

Consider `COCCn1c(SCC(=O)N(C)C2CCS(=O)(=O)C2)nc2ccccc2c1=O` (stereo not shown), for which the “hERG current change (%, negative = inhibition) at 1uM” value was 4.99%.

Turning to `CCOc1ccc(CN(C)C(C)C(=O)NCCc2ccc(F)cc2)cc1` (stereo not shown), the “hERG current change (%, negative = inhibition) at 1uM” value is -57.1%. To `COC(=O)c1c(NC(=O)CSc2ncn[nH]2)sc(C)c1C` belongs 11.2%; to `Nc1nc(SCC(=O)c2cccc([N+](=O)[O-])c2)n[nH]1`, 5.93%.

For `NNc1nnc2c3cc(F)ccc3n(Cc3ccccc3)c2n1`, the “hERG current change (%, negative = inhibition) at 1uM” value was 2.58%. Turning to `COc1ccccc1/C=C/C(=O)Nc1cccc(S(=O)(=O)NC2=NCCCCC2)c1`, the “hERG current change (%, negative = inhibition) at 1uM” value was 13.1%.

Turning to `N=c1c(C(=O)NCc2ccco2)cc2c(=O)n3ccccc3nc2n1C1CCCC1`, the “hERG current change (%, negative = inhibition) at 1uM” value is on record as -82.2%. Under `COc1ccc(/C=N/NC(=O)c2cccnc2)cc1CN1CCc2cc(OC)c(OC)cc2C1C` (stereo not shown) stands 1.82%; under `CC(C)(C)c1cc(C(=O)NN)n(Cc2ccc(Cl)cc2Cl)n1`, 16.3%; under `C/C(=N\NC(=O)c1ccc(CN2CCOCC2)cc1)c1ccc([N+](=O)[O-])cc1`, 10%.

Consider `COc1ccc(S(=O)(=O)N2CCC(N3CCN(Cc4ccccc4)CC3)CC2)cc1.O=C(O)C(=O)O`, for which the “hERG current change (%, negative = inhibition) at 1uM” value is on record as -14.4%. To `CC(C)Oc1ccc(CN2CCC(n3nccc3NC(=O)C3CC3)CC2)cc1` belongs -68.4%. To `O=C(c1ccco1)N1CCN(Cc2ccc(Cl)cc2)CC1` belongs 7.26%; to `CCN(CC)CCn1c(NS(=O)(=O)c2ccc(Cl)cc2)nc2ccccc21.Cl`, -69%. To `O=C(CN1CCCC1=O)NC1C2CC3CC(C2)CC1C3` (stereo not shown) belongs 9.69%. Regarding `CCOC(=O)c1c(C)n(CC(O)c2ccccc2)c2ccc(O)cc12` (stereo not shown), the “hERG current change (%, negative = inhibition) at 1uM” value is reported as 13.6%.

`CC(NCC(=O)Nc1ccccc1C(=O)NC1CC1)c1ccc(F)cc1F` (stereo not shown): the “hERG current change (%, negative = inhibition) at 1uM” value was found to be 1.42%.

With `COCCNC(=O)c1cccc(OC2CCN(Cc3ccc(F)cc3OC)CC2)c1`, the “hERG current change (%, negative = inhibition) at 1uM” value is 10.6%. Under `COc1ccc(C(C)=O)cc1COC(=O)c1cnc(C)cn1` stands 17.6%; under `Cc1ccc(C2=CC(=O)C[C@H](c3ccc(F)cc3)C2)cc1`, 14.5%; under `CCOc1ccc(CSC(=N)N)cc1[N+](=O)[O-].Cl`, -50.3%. Under `O=C(NCCc1ccccc1)C(=O)Nc1ccc([N+](=O)[O-])cc1` stands 11%. Under `Cc1cccn2c(=O)c3cc(C(=O)NC4CCCCC4)c(=N)n(Cc4ccc(F)cc4)c3nc12` stands -16%; under `O=C(O)C(=O)O.c1ccc(Cc2ccc(OCCCNC3CCCC3)cc2)cc1`, -3.05%; under `O=C(CN1CCCCCC1)Nc1ccc(Cl)cn1`, 6.51%.

As to `CCn1c2nc(SCCN3CCOCC3)nnc2c2cc(C)cc(C)c21`, the “hERG current change (%, negative = inhibition) at 1uM” value is reported as -69.2%. To `COc1ccc(C(CCN2CCCC2)c2c(O)cc(OC)cc2OC)cc1` (stereo not shown) belongs -21.1%. To `COc1ccc(C(CCNCc2ccc(N(C)C)cc2)c2ccccc2OC)cc1` (stereo not shown) belongs -18.4%.

Consider `COCc1[nH]nc2c1C(c1ccc(OC)c(OC)c1)C(C#N)=C(N)O2` (stereo not shown), for which the “hERG current change (%, negative = inhibition) at 1uM” value worked out at 10.6%. Under `COc1cc2c(cc1OC)CN(CCC(C)c1ccc(Cl)cc1)CC2.O=C(O)/C=C\C(=O)O` (stereo not shown) stands -50.5%; under `CC(C)(CN=C1NS(=O)(=O)c2ccccc21)CNC(=O)CN1C(=O)c2ccccc2C1=O`, -1.01%. Regarding `CCCNc1cc(C)oc(=O)c1C(=O)CC`, the “hERG current change (%, negative = inhibition) at 1uM” value amounted to 18.4%. Under `COc1ccccc1CCc1nnc(CCC(=O)N(C)Cc2ccncc2C)o1` stands 16.2%; under `O=C(NCCO)/C(=C\c1ccc(Br)cc1)NC(=O)c1cccs1`, 6.96%. Under `Cc1ccccc1CNC(=O)Cc1ccccc1[N+](=O)[O-]` stands 0.014%; under `Cc1sc2ncn(Cc3ccccc3F)c(=O)c2c1C`, 1.65%; under `CCn1c(=N)n(CC(O)COc2cccc(C)c2)c2ccccc21.Cl` (stereo not shown), -16%. Under `Nc1nc(CN2CCN(c3ccccn3)CC2)nc(Nc2ccc(Cl)cc2)n1` stands -56.2%; under `O=C(O)CCC(=O)NCc1cn(-c2ccccc2)nc1-c1cccc(Br)c1`, 9.76%; under `CCC(C)(C)n1nnnc1C(c1ccc2ncccc2c1)N1CCN2CCCC2C1` (stereo not shown), 8.16%.
